Most compounds without a hit are left out; they make up all but 1.9% or so of the library.
NCF1 inh = p47phox/p22phox peptide binding inhibitors, primary screen, biochemical, uHTS, NADPH oxidase regulatory subunit; Neutrophil cytosol factor 1 (Homo sapiens), P14598; fluorescence polarization, 2 h; AID 1274, 2008; inhibition, % at 24.7 µM; 220,000 compounds, 0.53% hits;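 active = inhibition above about 30%, limit read from the data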;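 also: 0% = p47phox with labelled peptide and 100% = labelled peptide alone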
Target sequence (P14598 whole entry, looked up): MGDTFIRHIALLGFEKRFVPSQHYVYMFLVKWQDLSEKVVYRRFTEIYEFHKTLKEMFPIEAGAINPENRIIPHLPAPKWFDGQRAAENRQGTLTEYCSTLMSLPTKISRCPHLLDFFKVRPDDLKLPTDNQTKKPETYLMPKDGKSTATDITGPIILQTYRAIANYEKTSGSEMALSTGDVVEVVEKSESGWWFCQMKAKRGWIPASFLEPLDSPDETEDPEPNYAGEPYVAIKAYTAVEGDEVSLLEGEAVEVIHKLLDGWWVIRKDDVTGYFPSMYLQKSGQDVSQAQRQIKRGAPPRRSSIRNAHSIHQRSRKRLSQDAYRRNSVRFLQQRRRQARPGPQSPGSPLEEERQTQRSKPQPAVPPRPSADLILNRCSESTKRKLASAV
ZTA counter = ZTA (EBV) inhibition in EBNA-1 counter-screen; 320,000 compounds, 0.15% hits; P03206; inhibition, % at 11 µM; ZTA-DNA binding, fluorescence polarization; in the data active = inhibition above about 33%
NR1D1 modulator = modulators of Rev-erb alpha DNA binding, primary screen, biochemical, FITC-DNA, fluorescence polarization, uHTS; AID 1259318, 2017; Rev-erbα–FITC-DNA binding, 90 min; 370,000 compounds, 0.79% hits; activity, % at 10 µM; Nuclear receptor subfamily 1 group D member 1 (Homo sapiens), P20393;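 active = activity above about 14%, limit read from the data; passing the limit was not always enough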;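 also: 0% = DMSO wells with 35 nM protein and 100% = DMSO wells with 750 nM protein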
aDG glyco act = activators of alpha-DG glycosylation, primary screen, uHTS, Pro5-aDG cells, AlphaScreen; 360,000 compounds, 0.22% hits; activation, % at 10 µM; alpha-DG glycosylation AlphaScreen (IIH6); 0% Pro5, 100% B10-LARGE cell signal;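 active = activation of at least 8% versus controls, or a plate z-score of at least 8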;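 also: Pro5 are CHO cells carrying HIG-tagged alpha-DG that lacks glycosylation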
EBNA-1 inhibitor = EBNA-1 DNA-binding inhibitors, primary screen, biochemical, fluorescence polarization. inhibition, % at 14.8 µM. 300,000 compounds, 0.34% hits. AID 1950, 2009; in the data active = inhibition above about 28%
PG9 Ab binder = binders of HIV-1 gp120 antibody PG9, primary screen, biochemical, TR-FRET | HIV-1 gp120 / PG9 antibody interaction | TR-FRET gp120-PG9 antibody binding | inhibition, % at 6.7 µM | 360,000 compounds, 0.43% hits; in the data active = inhibition above about 8.5%
NR1D1 mod conf = modulators of Rev-erb alpha DNA binding, confirmation, biochemical, FITC-DNA, fluorescence polarization, single point. shares compounds with NR1D1 modulator. 90 min. activation, % at 25 µM. 3,000 compounds, 61% hits;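 active = activation at or above a set limit, or at least 3 SD above the negative control mean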;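 also: 0% = 35 nM protein with DMSO and 100% = 750 nM protein high control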
RORg counter = modulation of RORgamma DNA binding, dose response, counter-screen for Rev-erb alpha modulator project, biochemical, fluorescence polarization, FITC-DNA; shares compounds with NR1D1 modulator; purified RORgamma protein-FITC-DNA binding; IC50, µM; 910 compounds, 8% hits;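 active = Compounds whose fitted half-maximal concentration for disrupting protein-DNA binding is below 10 micromolar; the record names Rev-erb in its text, so the target is in doubt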
The depositor's hits bear a star.

COC(=O)[C@H](C)NC(=O)[C@H](CC(C)C)NC(=O)OC(C)(C)C was read as NR1D1 modulator 9.
`O=C(CSc1nnc(-c2ccccc2O)n1Cc1ccccc1)NNC(=O)c1ccccc1O` gave NCF1 inh -23, ZTA counter -1, NR1D1 modulator -3, aDG glyco act 0, EBNA-1 inhibitor -7 and PG9 Ab binder -1.
`O=C(c1cc(Cl)cc(Cl)c1)N1CC[C@H]2[C@H](CCCN2Cc2ccccc2)C1` gave NR1D1 modulator 3.
Screening O=C(O)C(O)[C@H](O)[C@H](O)[C@H](O)[C@H](O)CO (stereo not given in full) returned NR1D1 modulator 8.
`N#C/C(=N/Nc1ccc([N+](=O)[O-])cc1)C(=N)N1CCCCC1` gave NCF1 inh -36, NR1D1 modulator 28*, aDG glyco act -1, PG9 Ab binder -3 and NR1D1 mod conf 20*.
`CC1(C)CC(=O)C=C(Nc2ccccc2NC(=O)c2cccc(F)c2F)C1` gave NR1D1 modulator -5.
Screening COC(=O)Cn1c(=NC(=O)c2nc3ccccc3s2)sc2cc(S(N)(=O)=O)ccc21 returned NCF1 inh 4, ZTA counter 12, NR1D1 modulator 39*, aDG glyco act 0, EBNA-1 inhibitor 3, PG9 Ab binder -2 and NR1D1 mod conf 23*.
For Cc1cc(=O)oc2cc(OCC3CC(c4ccc(Cl)cc4)=NO3)ccc12 (stereo not given) the results were NCF1 inh -52, ZTA counter 10, NR1D1 modulator 80*, aDG glyco act 0, EBNA-1 inhibitor 18, PG9 Ab binder -1, NR1D1 mod conf 72* and RORg counter inactive.
For CCCCNC(=O)C[C@@H]1C(=O)N(Cc2ccc(OC)cc2)/C2=C/CCCCC[C@@]21C(=O)OCC the results were NR1D1 modulator -3.
For O=C(C1CCC1)N1CCc2cc(S(=O)(=O)N3CCCC3)ccc21 the results were NR1D1 modulator 2.
`Cc1ccc(CNC(=O)c2nnn(CC(=O)Nc3cccc(C)c3C)c2N)cc1` gave ZTA counter -1, NR1D1 modulator 27*, aDG glyco act 0, EBNA-1 inhibitor 3, PG9 Ab binder -1 and NR1D1 mod conf 22*.
COC(=O)c1cc(NC(=O)NC2CCCCN(Cc3cccc(Cl)c3)C2=O)cc(C(=O)OC)c1 (stereo not given) was read as NR1D1 modulator 5.
Cc1cc2oc(=O)cc(-c3ccccc3)c2c(C)c1-c1ccc(O)cc1 was read as NR1D1 modulator 17*, aDG glyco act 0, PG9 Ab binder -1 and NR1D1 mod conf 2.
For COc1ccc(CCNc2nc(C)nc3c2oc2ccccc23)cc1OC the results were NCF1 inh 1, ZTA counter 8, NR1D1 modulator -1, aDG glyco act 6, EBNA-1 inhibitor 2 and PG9 Ab binder 0.
CCc1ccc2n(-c3ccc(OC)cc3)c([S-])c(C(=O)Nc3cc(C)cc(C)c3)[n+]2c1 was read as NCF1 inh -44, ZTA counter 15, NR1D1 modulator 90*, aDG glyco act 0, EBNA-1 inhibitor -7, PG9 Ab binder 2, NR1D1 mod conf 113* and RORg counter inactive.
`CCOC(=O)C1CCN(c2c(-c3ccccc3)c3cc(Cl)ccc3[nH]c2=O)CC1` gave NCF1 inh -5, ZTA counter -4, NR1D1 modulator 37*, aDG glyco act 0, EBNA-1 inhibitor 1, PG9 Ab binder -1 and NR1D1 mod conf 8.
`COc1ccc([C@H]2OC(=O)C[C@@H]2C(=O)N2CCN(c3ccccc3F)CC2)cc1OC` gave NR1D1 modulator -10.

Source: PubChem
